According to PubChem BioAssay AID504523 (Broad Institute, 2011):
Hit rate of the full screen: of about 340,000 compounds, about 490 (0.14%) were called active. What follows is part of a selection rich in actives, with near analogues and random picks from the rest. A number with no mark means an inactive call. Cut-off read from the data, not from the text of the source: active = inhibition above about 12%; inconclusive = no clear call, values can overlap the other calls; inactive = below about 7.3%.

The compounds below were run against Kelch-like ECH-associated protein 1 (Homo sapiens) (UniProt Q14145) (assay: Keap1-Nrf2 protein-protein interaction inhibitors, primary screen, biochemical, fluorescence polarization, single point (AID 504523;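 note: human Keap1 Kelch domain with fluorescein labeled Nrf2 9mer peptide probe; 0% = neutral control wells and 100% = peptide positive control; higher means more block of Keap1 binding to Nrf2 peptide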)). Conditions: Keap1 Kelch-Nrf2 peptide fluorescence polarization, 1536-well; at 9.4 µM; hits give high values.
Chain of Kelch-like ECH-associated protein 1 (Homo sapiens) (Q14145 whole entry, looked up, the tested form may be a part): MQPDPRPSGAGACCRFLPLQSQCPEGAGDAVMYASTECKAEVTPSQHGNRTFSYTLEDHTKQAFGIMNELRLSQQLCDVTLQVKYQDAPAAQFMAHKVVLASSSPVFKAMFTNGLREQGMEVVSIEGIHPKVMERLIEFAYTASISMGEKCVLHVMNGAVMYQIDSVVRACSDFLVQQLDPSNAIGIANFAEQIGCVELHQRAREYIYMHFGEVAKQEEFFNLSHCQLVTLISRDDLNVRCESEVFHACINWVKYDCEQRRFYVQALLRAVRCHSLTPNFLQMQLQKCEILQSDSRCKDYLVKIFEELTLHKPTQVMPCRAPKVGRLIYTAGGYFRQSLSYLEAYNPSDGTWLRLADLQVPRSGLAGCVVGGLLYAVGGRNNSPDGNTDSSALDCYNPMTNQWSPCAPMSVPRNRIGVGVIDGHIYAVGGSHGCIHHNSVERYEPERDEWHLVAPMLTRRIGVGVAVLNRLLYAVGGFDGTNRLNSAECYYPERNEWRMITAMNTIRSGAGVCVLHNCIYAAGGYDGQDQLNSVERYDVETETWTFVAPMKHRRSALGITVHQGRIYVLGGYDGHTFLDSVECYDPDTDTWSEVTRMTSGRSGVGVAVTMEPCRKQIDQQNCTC

Row | Structure (SMILES) | inhibition
1 | Cc1nc2ccccc2n1C(=O)N1CCOCC1 | -5.92%
2 | CCCN(CCC)C(=O)C1c2ccccc2Oc2ccccc21 | 56.3% (active)
3 | COc1cccc(CN2CCNC(=O)C2CC(=O)N(C)CCc2ccccn2)c1 (stereo not given) | -0.18%
4 | O=C(/C=C/c1cc2c(cc1Br)OCO2)NCc1ccc(Cl)cc1 | -0.718%
5 | COC(=O)Cc1c(-c2[nH]c3ccccc3c2CC(=O)OC)[nH]c2ccccc12 | -0.936%
6 | COC(=O)/C=C\C(=O)Nc1cccc([N+](=O)[O-])c1 | 8.41%
7 | CN(Cc1nc2ccccc2c(=O)[nH]1)Cc1cc(=O)oc2ccc3ccccc3c12 | -4.19%
8 | COc1ccc(Nc2nc(-c3cccnc3)nc3ccccc23)cn1 | 20.8% (active)
9 | CCCC(=O)Nc1ccc(C(=O)NCCCn2ccnc2)cc1 | 6% (active)
10 | O=C1c2ccccc2S(=O)(=O)c2cc(N3CCN(c4ccccn4)CC3)ccc21 | 3.87%
11 | Nc1c(C(=O)O)cnn1-c1ccccc1 | 1.79%
12 | CCN(CC)CCCC(C)n1c2nc(=O)[nH]c(=O)c-2nc2cc(Cl)ccc21 (stereo not given) | 152% (active)
13 | COc1cccc(NC(=O)CN(C)C(C)C(=O)Nc2ccc(C#N)cc2)c1 (stereo not given) | 4.55%
14 | COC(=O)C1=C(C)NC2=C(C(=O)c3ccccc32)C1c1ccc(-c2ccc(C(=O)O)cc2)o1 (stereo not given) | -21.3%
15 | O=C(C[n+]1cc(Br)cc2ccccc21)c1ccc(F)cc1 | -7.79%
16 | CC1=NNC(=O)C1CC(=O)N/N=C/c1ccncc1 (stereo not given) | 2.78%
17 | CSCC[C@H](NC(=O)CCCn1nnc2ccccc2c1=O)C(=O)O | -3.2%
18 | O=C(C1=C[C@H](c2coc3ccccc3c2=O)C[C@H](OCc2ccc(CO)cc2)O1)N1CCN(Cc2ccccc2)CC1 | -4.23%
19 | CCS(=O)(=O)Nc1ccc(C(=O)NCCSc2ccccc2)cc1 | -1.14%
20 | CCOC(=O)c1c(C)n(C)c2ccc(OC)c(NC(=O)CN3CCC4(CC3)OCCO4)c12 | -2.53%
21 | O=S(=O)(Nc1ccccc1)c1ccc(NS(=O)(=O)c2cccs2)cc1 | -1.45%
22 | Cc1nc2ccccn2c1C(=O)NN=C1CCN(C)CC1 | -3.6%
23 | Clc1ccc2c(c1)C1=C(C(c3ccncc3)O2)C(c2ccc(Br)cc2)n2ncnc2N1 (stereo not given) | -2.67%
24 | COc1ccc(S(=O)(=O)N2C[C@H]3CON(C)[C@H]3C[C@H]2c2cccc(Br)c2)cc1 | -1.34%
25 | S=c1nc2ccccc2c2nc(-c3cccnc3)[nH]n12 | -0.541%
